Out of some 48,000 compounds screened, about 13,000 (27%) showed an effect of 50% or more. This is one part of the list.
The compounds below were run on Wolbachia pipientis (assay: Anti-Wolbachia Cell-Based Screen). Details: 5 µM.
Type: functional
Design: scale not given: in the data most compounds retested in dose-response had high values

Row | SMILES | Percent Effect [%]
1 | COc1ccc(C(C(=O)O)N2CCN(C3CCCC3)CC2)cc1OC (centres undefined) | 20.13
2 | COc1cc(C)cc(C(C(=O)O)N(C)Cc2ccncc2C)c1OC (centres undefined) | 4.518
3 | O=S1(=O)COCCN1Cc1ccc(Cl)c(F)c1 | -18.76
4 | N#Cc1cccc(CN2C[C@H](NC(=O)C3CC3)[C@H]3OCCC[C@H]32)c1.O=C(O)C(F)(F)F | 100.2
5 | COc1cccc(NC(C(N)=O)c2ccc(Br)cc2)c1 (centres undefined) | 1.947
6 | CC1c2ncc(Cn3cncn3)n2CCN1C(=O)c1cscn1 (centres undefined) | 89.1
7 | CC(C)N(CCS(C)(=O)=O)Cc1csc(-c2ccccc2F)n1 | -5.187
8 | COCCC(=O)N1Cc2[nH]nc(COc3cccnc3)c2C1 | -7.677
9 | CS(=O)(=O)N1Cc2nccn2CC(Cn2ncccc2=O)C1 (centres undefined) | 1.411
10 | c1ccc(CCCn2cc(-c3nc(CN4CCOCC4)no3)nn2)cc1 | -30.42
11 | CCn1c(C2CCN(C(=O)COCC(F)(F)C(F)F)CC2)n[nH]c1=O | 14.31
12 | CN(C)C[C@H]1OC[C@@H]2CCN(C(=O)Cc3cccs3)C[C@@H]21.O=C(O)C(F)(F)F | -1.59
13 | C[C@H]1CN(C(=O)c2ccoc2)C[C@@]12CCN(CCN(C)C)C2=O.O=C(O)C(F)(F)F | 113.7
14 | COc1cc(OC)cc(C2(O)CCN(Cc3ncc(C)o3)CC2)c1 | 10.39
15 | Fc1cccc(N2CCCC3(CN(Cc4nccs4)CCO3)C2)c1.O=C(O)C(F)(F)F.O=C(O)C(F)(F)F (centres undefined) | -19.19
16 | CS(=O)(=O)c1cc(Cl)cnc1C1CCN(C(=O)C2CC2)CC1 | 82.8
17 | Cc1nnc(C[C@@H]2COC[C@H]3CN(C(=O)C4=CCCC4)C[C@@H]23)o1 | -9.93
18 | CCc1nc(C2CCCN(C(=O)C(C)(C)NS(C)(=O)=O)C2)no1 (centres undefined) | 113.6
19 | CCn1ncc2c1CCCC2NCc1cccc2c1OCCO2 (centres undefined) | 5.32
20 | Cc1cc(N(C)C)nc(NC2CCc3nc(C)nn3C2)n1 (centres undefined) | 0.6524
21 | O=C(NCc1ccco1)[C@H]1C[C@H]2OCC[C@H]2N(C(=O)c2ccnnc2)C1 | 110.4
22 | CCc1nnc(CN(C)CC2CCCCC2)o1 | 93.73

Row | SMILES | Percent Effect [%]
23 | CNc1nc(CNC(=O)Nc2cccc(F)c2C)cs1 | -1.885
24 | CCn1cncc1CN1CCN(CC2(c3ccc(C)cc3)CC2)CC1.Cl | 124
25 | Cc1ncccc1NC(=O)C1=NOC2(CCN(Cc3nccs3)C2)C1 (centres undefined) | 10.83
26 | Cc1cc(NCCOCCS(C)(=O)=O)nc2ccccc12 | -11.25
27 | O=c1ccc2c([nH]1)CCC(NS(=O)(=O)C1CC1)C2 (centres undefined) | 112.2
28 | CN1CCN([C@@H]2CN(C(=O)c3cc4cccc(F)c4[nH]3)C[C@H]2O)CC1 | 104.7
29 | Cn1cccc(NC(=O)NCCOCc2ccccc2)c1=O | -14.44
30 | Cc1ccc(C(C)(O)CNC(=O)c2sccc2OC(F)F)o1 (centres undefined) | -15.69
31 | O=C(O)CNC(=O)Cc1csc(-c2cccc(Cl)c2)n1 | 95.07
32 | COc1nccnc1N1CCN(Cc2cccc(F)c2)C(=O)C1 | -1.411
33 | Cc1nnc(NC(=O)NC(C)Cn2cccn2)s1 (centres undefined) | 98.41
34 | COc1cc(CN2CCCC2)ccc1OC12CCCN(CC1)C2 (centres undefined) | 119.4
35 | c1cnnc(N2CCCC(NCc3nnc(-c4ccco4)o3)C2)c1 (centres undefined) | 5.713
36 | O=C(NCCc1ccccc1)N1CCC(C2OCCO2)CC1 | 12.73
37 | CN(C(=O)c1cc(F)ccc1F)[C@@H]1CC[C@@H](O)[C@@H]1O | 103
38 | Cc1ccc(S(=O)(=O)NC(C)(C)CN)c(F)c1.Cl | -7.288
39 | CCn1nnc2c1CCN(S(C)(=O)=O)C2COCc1ccccc1 (centres undefined) | -2.948
40 | CCC(CC)C(=O)NCC1(NC(C)c2ccccc2)CCOCC1 (centres undefined) | -13.17
41 | O=C1CC2(CCCCN2C(=O)c2ccoc2)CN1Cc1ccccc1 (centres undefined) | -18.39
42 | Cc1ccc(CN2CCOC3(CCCN(C(=O)c4ccco4)C3)C2)o1 (centres undefined) | -7.626
43 | COc1cc(N2CC[C@H]3OCC[C@@]3(COc3nccc(C)n3)C2)ncn1 | -2.077
44 | O=C(NCCCO)Nc1cccc(C[S+]([O-])Cc2ccccc2)c1 (centres undefined) | -4.621

Row | SMILES | Percent Effect [%]
45 | CCc1nc2n(n1)CC(NCc1nc(C)c(C)o1)CC2 (centres undefined) | -17.82
46 | O=S(=O)(c1ccc(F)cc1)N1CCCC1c1cc[nH]n1 (centres undefined) | 93.9
47 | COc1ccc2c(c1)CN(C)C(=O)CCN2CC(O)C(F)(F)F (centres undefined) | 104.6
48 | CC(C)(C)OC(=O)NCCC(=O)N(CCC#N)Cc1ccco1 | 11.1
49 | Cc1c(C(=O)NCC(F)(F)F)nnn1-c1ccccc1Cl | -14.83
50 | O=C(CC1CC1)N1Cc2nccn2CC(COc2cccnc2)C1 (centres undefined) | 106
51 | CNC(=O)c1ccc2c(OC)n(C)nc2c1 | 2.989
52 | CNC(=O)CS(=O)(=O)C1CCN(S(=O)(=O)c2cccc(Cl)c2C)CC1 | -17.28
53 | COCCNC(=O)[C@H]1C[C@@H]2CCN(CCc3ccccc3)C[C@H]2O1.O=C(O)C(F)(F)F | 28.03
54 | Cc1nnc2ccc(N3CCC4(CCOC4)C3)nn12 (centres undefined) | -16.97
55 | Fc1ccc(CN2CCC3(CC2)CCN(Cc2nccs2)CC3)cc1.O=C(O)C(F)(F)F.O=C(O)C(F)(F)F | 3.556
56 | COc1ccccc1CN(Cc1cccnc1)Cc1c[nH]c(C)n1 | -35.67
57 | CNC(=O)C(C)(C)N1CCC[C@H]1C(=O)NC1CCCC1 | 1.106
58 | CC(C)(CNC(=O)Nc1cccc(-c2cccs2)c1)C(N)=O | 3.927
59 | O=S(=O)(C1CC1)N1CCC2(CC1)COC(COc1cccnc1)C2 (centres undefined) | -3.155
60 | CC(=O)N1CCN(c2cc(C3CN(C)CCO3)nc(C)n2)CC1 (centres undefined) | -11.29
61 | CCC(CC)c1cc(CNC(=O)N2CCCC(N(C)C)C2)on1 (centres undefined) | -19.35
62 | COc1coc(C(=O)Nc2ccncc2)cc1=O | 119.4
63 | Cc1ccccc1C(C(=O)NCc1nc(-c2ncccn2)no1)N(C)C (centres undefined) | -2.983
64 | CCn1ccnc1CN1CCCC(N(C)CCc2ccccc2)C1 (centres undefined) | 3.806

From ChEMBL document CHEMBL3988442, “University of Dundee, Small-Polar-MMV Screening Library” (2021)
